# Compound activity (PubChem BioAssay)
# An excerpt weighted towards active compounds, which were near 1.6% of everything screened.
# KCNQ2 pot: KCNQ2 (rat) channel potentiation | O88943 | CHO-K1 KCNQ2, FluxOR thallium flux fluorescence; active compounds read high | B-score at 10 µM | actives 0.54% (n = 310,000);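 active means fluorescence ratio B-score at least 3 SD of library B-scores, with initial fluorescence B-score within 3 of them, cut at about 5.3 in these data; same plate scores as AID 2156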;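 further: B-score of peak minus minimum over baseline fluorescence ratio after K+ and Tl+ stimulus; positive B-score means potentiation of KCNQ2 with more thallium influx and brighter signal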
# Target sequence (O88943 whole entry, looked up): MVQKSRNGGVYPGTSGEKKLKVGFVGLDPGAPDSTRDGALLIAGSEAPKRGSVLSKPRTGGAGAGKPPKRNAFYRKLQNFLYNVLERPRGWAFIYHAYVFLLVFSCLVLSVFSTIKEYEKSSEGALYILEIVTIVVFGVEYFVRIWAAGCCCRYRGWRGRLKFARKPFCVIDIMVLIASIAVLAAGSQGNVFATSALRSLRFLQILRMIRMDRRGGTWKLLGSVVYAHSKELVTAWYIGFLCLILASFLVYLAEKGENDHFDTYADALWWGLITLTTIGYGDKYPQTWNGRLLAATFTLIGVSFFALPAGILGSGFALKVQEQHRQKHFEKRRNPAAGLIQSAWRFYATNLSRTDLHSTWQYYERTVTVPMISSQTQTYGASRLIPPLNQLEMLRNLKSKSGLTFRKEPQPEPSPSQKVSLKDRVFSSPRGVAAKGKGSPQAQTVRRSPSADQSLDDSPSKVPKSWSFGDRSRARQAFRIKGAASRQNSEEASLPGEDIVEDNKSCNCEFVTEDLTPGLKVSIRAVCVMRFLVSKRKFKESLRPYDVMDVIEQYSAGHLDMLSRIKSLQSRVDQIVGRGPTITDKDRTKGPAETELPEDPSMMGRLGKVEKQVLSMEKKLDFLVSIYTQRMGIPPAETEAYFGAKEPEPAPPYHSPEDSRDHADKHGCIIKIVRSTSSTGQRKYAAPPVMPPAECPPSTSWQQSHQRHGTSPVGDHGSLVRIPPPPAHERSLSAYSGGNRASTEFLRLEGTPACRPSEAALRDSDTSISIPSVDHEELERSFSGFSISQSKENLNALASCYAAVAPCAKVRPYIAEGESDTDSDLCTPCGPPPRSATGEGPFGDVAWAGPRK
# KCNQ2 inh: KCNQ2 (rat) channel inhibition. AID 2156. O88943. actives 1.1% (n = 310,000). B-score at 10 µM. CHO-K1 KCNQ2, FluxOR thallium flux, 20 min; active compounds read low;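 active means fluorescence ratio B-score at most minus 3 library SDs, with starting brightness B-score within 2 library SDs, cut at about -5.5 in these data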
# Active calls of the source: *; i = inactive; . = not tested or not shown.
SMILES,KCNQ2 pot,KCNQ2 inh
O=C(NC(=S)Nc1ccc(CN2CCCCC2)cc1)c1cccc(OCc2ccccc2)c1,-6,-6*
Cn1c(CNc2ccc(Cl)cc2)nnc1SCc1ccccc1,.,i
COc1ccc(OC)c(/C=N\NC(=O)c2cc3c(ccc4ccccc43)o2)c1,0.92,i
CC(C)CCn1c(=O)c2ccccc2c2ccccc2c1=O,.,i
N/C(=N\OC(=O)c1cccc(Cn2cc(C(F)(F)F)ccc2=O)c1)c1ccccc1,0.52,i
O=C(Nc1ccc(N2CCOCC2)c(Cl)c1)c1ccccc1F,0.11,i
COc1cccc(-n2c(SCC(=O)Nc3sc4c(c3C(N)=O)CCC4)nc3ccccc3c2=O)c1,-6.1,-6.1*
Cc1cccc(N2C(=O)/C(=C\c3ccc(OC(F)F)cc3)c3ccccc3C2=O)c1,.,i
Cc1oc2ccc(NS(=O)(=O)c3ccc(C(C)(C)C)cc3)cc2c1C(=O)Nc1ccccc1,-6,-6*
COc1ccc(C(=O)Nn2c(SCC(=O)c3ccccc3)nc3ccccc3c2=O)cc1,.,i
CC(C)CCn1nnnc1CN1CCN(c2ccc(F)cc2)CC1,1,i
O=C(CSc1nncs1)N1c2ccccc2Sc2ccccc21,1,i
COc1ccc(C(CNC(=O)c2ccc3c(c2)C(=O)N(CCC(C)C)C3=O)N2CCOCC2)cc1 (configuration not stated),-5.8,-5.8*
COc1ccc(-n2cc(C(=O)Nc3cc([N+](=O)[O-])ccc3OC)c3ccccc3c2=O)cc1,.,i
Cc1ccc(C(=O)CSc2nc(C(C)C)nc3ccccc23)cc1,3.9,i
O=C(c1sc2cccc(Cl)c2c1Cl)N1CCN(CCc2ccccn2)CC1,0.71,i
CCCOc1cccc(-c2cc(C(=O)NN)c3ccccc3n2)c1,0.73,i
CN(CC1CCOCC1)C(=O)CC1C(=O)NCCN1CC(c1ccccc1)c1ccccc1 (configuration not stated),-5.9,-5.9*
Oc1c(CN2CCCCC2)cc(Br)c2cccnc12,8.4*,i
Cc1cccc(N2CCN(C(=O)CSCc3c(C)noc3C)CC2)c1C,-6,-6*
Nc1c2c(nc3sc4c(c13)CCCCC4)CCCCC2,.,i
Cc1cc(C)cc(N(CC(=O)Nc2ccccc2-c2ccccc2)S(=O)(=O)c2ccccc2)c1,.,i
Cc1ccc(O)c(Nc2nc(-c3ccccc3)nc3ccccc23)c1,0.61,i
CC1(C)NC(=O)N(CCCOc2ccc(Br)cc2Cl)C1=O,0.39,i
CC(C)NC(=O)C1CCN(C2CCN(C(=O)c3cc4c(s3)CCCCC4)CC2)CC1,.,i
SMILES,KCNQ2 pot,KCNQ2 inh
O=C(NCc1ccccc1)C1C2C=CC3(CN(Cc4cccnc4)C(=O)C13)O2 (configuration not stated),0.18,i
Cc1nnc(C)n1/N=C/c1cc(Br)ccc1O,.,i
COC(=O)C1CN(C(=O)COc2ccc(Cl)cc2C)c2ccccc2O1 (configuration not stated),-7,-7*
O=c1[nH]c(-c2ccc(Cl)cc2)cs1,.,i
CCc1nnc(NS(=O)(=O)c2ccc(N=Cc3c(C)[nH]n(-c4ccc(Cl)cc4)c3=O)cc2)s1,2.1,i
COc1ccccc1OCC(=O)NCCSCc1ccccc1Cl,-6.2,-6.2*
COc1ccc(OCCSc2nnc(CC(=O)Nc3cccc(Cl)c3Cl)n2C)cc1,-8.1,-8.1*
O=C(Nc1ccccc1)c1ccc2nc(-c3ccco3)c(-c3ccco3)nc2c1,-6.5,-6.5*
COc1ccc(CCNC(=O)COc2ccc(S(=O)(=O)NCC(C)C)cc2Cl)cc1OC,1.3,i
O[C@@H](c1cc(C(F)(F)F)nc2c(C(F)(F)F)cccc12)[C@H]1CCCCN1,0.92,i
CN(C)c1ccc(-c2c(-c3ccc4c(c3)OCO4)noc2-c2ccsc2)cn1,-5.9,-5.9*
c1cc2cc(-c3c(-c4ccc5c(c4)OCO5)noc3-c3ccsc3)ccc2[nH]1,.,i
Cc1ccc2[nH]c(=O)c(Cc3ccccc3)c(O)c2c1,0.3,i
COc1ccc(N(C)S(=O)(=O)c2cccc(C(=O)NC3CCCCCC3)c2)cc1,.,i
Clc1ncnc2scc(-c3ccccc3)c12,1.3,i
O=C(CSc1nc(C2CC2)nc2ccccc12)N1c2ccccc2Sc2ccccc21,-6.1,-6.1*
CN1CCN(c2ccc(NC(=O)c3ccco3)cc2Cl)CC1,2,i
CSc1cccc(CNC(=O)CC2C(=O)NCCN2CC(C)(C)C)c1 (configuration not stated),0.14,i
Cc1cc2ncn(-c3ncnc4sc5c(c34)CCC(C)C5)c2cc1C (configuration not stated),-5.9,-5.9*
COCC1CCN(C(=O)c2cc(COc3ccccc3SC)on2)C1 (configuration not stated),3,i
CC1CN(c2ccccc2)CCN1C(=O)c1cc(COc2c(F)cccc2F)on1 (configuration not stated),1.3,i
COC(=O)C(C)SC1=N/C(=C/c2ccc(-n3cncn3)cc2)C(=O)N1 (configuration not stated),.,i
CC(C)c1nc(SCC(=O)N2CCCc3ccccc32)c2c(=O)n(C)c(=O)n(C)c2n1,0.99,i
COc1ccc(OC)c(-c2cc(C(=O)Nc3cccc(Cl)c3)no2)c1,-7.5,-7.5*
COC(=O)C1=C(C)NC(C)=C(C(=O)O[C@@H]2CCCN(Cc3ccccc3)C2)[C@@H]1c1cccc([N+](=O)[O-])c1,-5.8,-5.8*
SMILES,KCNQ2 pot,KCNQ2 inh
CCOc1ccccc1NC(=O)c1ccccc1-c1ccccc1,-5.6,-5.6*
COC(=O)c1cccc(NC(=O)c2cc3sccc3n2C)c1,.,i
c1ccc(CC2CCN(C3=Nc4cccc5cccc3c45)CC2)cc1,-6,-6*
O=C(Nc1ccc(F)cc1)C(NC1CCCCC1)c1ccccc1 (configuration not stated),-6,-6*
Cc1cccc(N2CCN(S(=O)(=O)c3c(C)[nH]c(C)c3C(=O)N3CCCCC3)CC2)c1C,-5.9,-5.9*
CCC(C)n1c(/C=C/c2ccccc2)nc2ccccc21 (configuration not stated),-5.7,-5.7*
CCO[C@H]1OC(C(=O)NC2CC2)=C[C@@H](C)[C@@H]1CCCO,0.26,i
Cc1ccccc1CNC(=O)C1CCC(=O)N(Cc2cccc(F)c2)C1 (configuration not stated),-6.3,-6.3*
O=C(Nc1scc(-c2ccccc2)c1C(=O)O)c1ccccc1F,.,i
Cc1ccccc1NC(=O)CC1C(=O)NCCN1C(=O)c1cccc(Cl)c1 (configuration not stated),0.55,i
CCCCN(C(=O)CCSc1ccc(F)cc1)c1c(N)n(Cc2ccccc2)c(=O)[nH]c1=O,0.55,i
O=C(Cn1c(=O)n(Cc2ccco2)c(=O)c2c3c(sc21)CCCCC3)c1ccccc1,-5.7,-5.7*
Nc1ccccc1C(=O)NNc1ncc(C(F)(F)F)cc1Cl,.,i
COc1ccc(NC(=O)CCS(=O)(=O)c2ccc3c(c2)oc(=O)n3C)cc1,0.19,i
CCc1ccccc1Nc1cc(C(=O)NCc2ccccn2)c2ccccc2n1,-5.9,-5.9*
